D3 antag: qHTS of D3 Dopamine Receptor Antagonist: qHTS; max response, negative = inhibition, %; D3R cells, DiscoveRx beta-arrestin luminescence, antagonist mode; active compounds read low; D(3) dopamine receptor (Homo sapiens), P35462; hit rate 2.5% among 360,000; in the data active = max response below about -50%; inconclusive = no clear call, values can overlap the other calls; also: % is scaled to controls: 0 for no effect and ±100 for the full control effect
Target sequence (P35462 whole entry, looked up): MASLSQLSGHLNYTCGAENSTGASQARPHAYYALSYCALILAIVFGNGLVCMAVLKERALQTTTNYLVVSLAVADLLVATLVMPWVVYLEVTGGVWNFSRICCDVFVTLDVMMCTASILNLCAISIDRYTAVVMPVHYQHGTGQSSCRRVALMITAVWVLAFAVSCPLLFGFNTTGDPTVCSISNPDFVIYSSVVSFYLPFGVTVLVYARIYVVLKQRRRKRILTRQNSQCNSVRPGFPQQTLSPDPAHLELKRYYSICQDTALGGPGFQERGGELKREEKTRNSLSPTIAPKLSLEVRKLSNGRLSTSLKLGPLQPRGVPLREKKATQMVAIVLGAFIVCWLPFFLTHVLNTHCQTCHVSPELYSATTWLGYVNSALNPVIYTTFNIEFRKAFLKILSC
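Cells expressing the human receptor were seeded at 1500 cells/well, incubated overnight at 37 degrees C in 5% CO2, then exposed to library compounds with dopamine controls for 90 minutes at 37 degrees C before luminescent detection.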
D1 ag: Allosteric Agonists of the Human D1 Dopamine Receptor: qHTS. HEK293 T-REx D1 cells, calcium flux, agonist mode. activation, % at 2 µM. hit rate 1% among 360,000; in the data active = activation above about 30%; also: 0% is about no effect
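Inducible HEK293 T-REx D1 cells, force-coupled to calcium signalling, were plated at 4000 cells/well with tetracycline and held overnight at 30 C. After no-wash calcium dye loading, compound-evoked calcium rise over 180 s flagged agonists.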
DRD3 agonist: qHTS of D3 Dopamine Receptor Agonist: qHTS | D3R DiscoveRx beta-arrestin cells, luminescence, 90 min | max activation, % | hit rate 0.58% among 410,000; in the data active = max activation above about 30%; also: 0% is about no effect
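Agonist-mode cell screen: cells plated at 1500/well and incubated overnight at 37 °C, then exposed to library compounds for 90 min at 37 °C. Detection reagent was added for 30–60 min at room temperature, and luminescence was read.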
D1 potentiator: Potentiators of Human D1 Dopamine Receptor: qHTS | HEK293 TREx D1 cells, calcium flux, dopamine EC20 potentiation | potentiation, % at 10 µM | hit rate 0.036% among 360,000; in the data active = potentiation above about 30%; also: 0% is about no effect
D1 antag: Antagonist of Human D 1 Dopamine Receptor: qHTS. HEK293 TREx D1 cells, calcium flux, dopamine EC80; active compounds read low. activity change, negative = inhibition, % at 10 µM. hit rate 3.2% among 360,000. AID 504652, 2011; in the data active = activity change below about -30%; also: % is scaled to controls: 0 for no effect and ±100 for the full control effect
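Calcium flux readout: force-coupled, inducible Hek293 Trex D1 line, cells induced overnight at 30 C with tetracycline, dye-loaded 30–90 min at RT. Antagonism scored against EC80 dopamine challenge given 180 s after compound.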
Active calls of the source: *; ? = inconclusive; · = not tested or not shown. Rows were chosen to be rich in hits. Some 6% of all compounds tested hit in one or more screens of this group.

SMILES	D3 antag	D1 ag	DRD3 agonist	D1 potentiator	D1 antag
CC1=C(C(=O)Nc2cc(C)cc(C)c2)C2(CCCCC2)OC1=O	·	3	-8	-3	0
O=c1ccn([C@@H]2O[C@H](CNS(=O)(=O)c3csc(-c4ccno4)c3)[C@@H](O)[C@H]2O)c(=O)[nH]1	16	·	44*	·	·
COCc1c(C(=O)N2CCN(CCOc3ccccc3)CC2)oc2ccccc12	-7	5	88*	·	-45*
CCCN1CCN(CCCNC(=O)C2CCCN(c3nc4ccc(OCC)cc4s3)C2)CC1 (centres undefined)	7	2	23	-4	-4
CCCCCCOC(=O)C(C#N)c1nc2ccccc2nc1N1CCN(CC)CC1 (centres undefined)	-59*	2	1	2	2
Cc1cn(C)c(CC(=O)Nc2cccc(Cl)c2C)c1C(=O)O	·	2	3	-4	8
Cc1ccc2c(c1)N(C(=O)CCC(=O)NC1CCC(C)CC1)CCO2 (centres undefined)	-96*	0	-12	-1	-8
Fc1ccc(-c2nc(Nc3ccc(F)c(Cl)c3)nc3c2COc2ccccc2-3)cc1	·	11	6	2	-23
C=CCNC(=S)N1CCC(Cc2ccccc2)CC1	4	0	-5	-3	4
COc1ccc(CCNC(=O)c2ccc3c(c2)N(Cc2ccc(Cl)cc2)C(=O)c2ccccc2S3)cc1OC	·	4	0	-3	-13
CCCSc1nnc(NC(=O)c2ccco2)s1	-13	3	-6	3	2
COc1ccc(/C=C2\Oc3cc(OC(=O)N4CCOCC4)ccc3C2=O)c(OC)c1	-14	37*	11	-8	-23
O=C(Nc1nc2ccc(F)cc2s1)c1nc(S(=O)(=O)Cc2ccccc2F)ncc1Cl	·	0	-28	12	-34*
Nc1nc(OCc2ccccc2)c2[nH]cnc2n1	-121*	·	-96	·	·
Cc1cccc(N2CCN(Cc3ccc(Br)o3)CC2)c1C	-56*	-1	-26	-10	2
CCNC(=S)NNC(=O)c1cc(-c2ccc(OC)cc2)nc2ccccc12	-6	-1	2	-7	-10
O=C(N/N=C/c1cc(Br)cc(Br)c1O)c1cccc(S(=O)(=O)N2CCOCC2)c1	-18	10	1	-8	-29
O=C1C=C(c2ccc3c(c2)oc2ccccc23)C[C@@H](c2ccc3c(c2)OCO3)C1	8	0	-11	0	-33*
Cc1nn(C(=O)COc2ccccc2)c(C)c1Sc1ccccc1	·	110*	-2	-2	-65*
O=C(NOCC1CC1)c1ccc(F)c(F)c1Nc1ccc(I)cc1Cl	·	·	-10	·	·
Cn1c2cc(B(O)O)sc2c2cnn(Cc3ccc(F)cc3F)c(=O)c21	·	19	·	0	11
CN1CCN(c2ccc(NC(=O)c3ccc(Br)o3)cc2)CC1	-1	4	9	-10	-41*
OC(CN1CCN(Cc2ccc3c(c2)OCO3)CC1)c1c[nH]c2ccccc12 (centres undefined)	-12	4	-18	0	3
Cc1cc(C(=O)CSc2nc3ccc(Cl)cc3[nH]2)c(C)n1C	-6	2	33*	-6	-7
CCC(C(=O)Nc1ccc(C)c(Cl)c1)n1c(=O)c(-c2ccccc2NC(C)=O)nc2ccccc21 (centres undefined)	·	-1	-19	-1	-4
SMILES	D3 antag	D1 ag	DRD3 agonist	D1 potentiator	D1 antag
Cc1c(Cl)cccc1Nc1sc(C(=O)c2ccccc2)c(N)c1S(=O)(=O)c1ccccc1	·	12	7	-1	9
CN(C)c1ccc(-c2cc[nH]c(=O)c2N)cc1	·	0	·	5	12
CCOC(=O)c1ccccc1NC1(c2ccc(OC)cc2)C(=O)c2ccccc2C1=O	·	0	9	-3	7
CN(C)C(CNC(=S)Nc1cccc(Cl)c1)c1ccccc1 (centres undefined)	-70*	16	-33	-4	0
O=C(CSc1nc2ccsc2c(=O)n1-c1ccc(Br)cc1)NCc1ccccc1	·	6	0	-3	8
CCOc1ccccc1/C=C/c1onc(C)c1S(=O)(=O)N1CCC(C(=O)N(CC)CC)CC1	-19	6	-15	-1	-9
COc1cc(-c2cc3n(C)c(C)c(CCC(=O)NC4CCCCC4)c(=O)n3n2)cc(OC)c1OC	·	0	5	-2	-2
CCOc1ccc2nc(Cl)c(C3CC(c4ccccc4)=NN3C(=O)CCC(=O)O)cc2c1 (centres undefined)	·	3	6	0	6
CN1CCN(Cc2cccc(Oc3ccc(Cl)cc3)c2)CC1	-52*	15	-35	-6	-26
Cc1nc(N2CCC(C)CC2)c2c(C)c(C(=O)Nc3ccccc3C(F)(F)F)sc2n1	77	2	31*	-1	22
Cc1nn(-c2ccccc2)c(Cl)c1/C=N/NC(=O)c1ccncc1	-14	5	-7	0	-2
COc1ccc([N+](=O)[O-])cc1NC(=S)NC(NC(=O)C(c1ccccc1)c1ccccc1)C(Cl)(Cl)Cl (centres undefined)	-80*	8	-18	-7	-19
Cc1cc(OCC(=O)Nc2nc3c(s2)CCCC3)cc(C)c1Cl	·	1	12	1	-2
O=C(Nc1ccccc1C(=O)O)c1ccc(NC(=O)c2ccc(Br)o2)cc1	44	2	115*	-3	-4
CCOP(=O)(c1ccccc1)c1nc(-c2ccccc2Cl)oc1N1CCCCC1 (centres undefined)	-73*	27	0	-2	25
O=C(CSc1ccc2nc(-c3ccccc3)cn2n1)Nc1ccccc1C(F)(F)F	·	0	2	-3	-71*
CC1Cc2cc(S(=O)(=O)NCc3ccccc3)ccc2N1C(=O)C1CC1 (centres undefined)	0	12	5	-5	-25
C=Cc1ccc(CSc2nc(-c3ccc(C)cc3)nc3c2Cc2c(CO)cnc(C)c2O3)cc1	·	1	13	3	-3
COC(=O)c1c(NC(=O)c2ccc(S(=O)(=O)N3CCCCC3)cc2)sc2c1CCN(C)C2	·	-4	-5	-1	·
CC1=C(C(=O)Nc2ccccc2C)C(c2cccnc2)n2nc(SCc3ccccc3)nc2N1 (centres undefined)	·	3	7	-5	-38*
Cc1ccc(NC(=O)/C(C#N)=C/c2cc(C)n(-c3ccc(F)cc3)c2C)cc1C	·	1	6	0	3
COC(=O)c1nc2n(n1)C(c1cc(OC)ccc1OC)C(C(=O)Nc1ccc(C)cc1C)=C(C)N2 (centres undefined)	·	0	9	1	10
COc1ccc(C(CNC(=O)c2cccc(S(=O)(=O)NCc3ccccc3)c2)N(C)C)cc1 (centres undefined)	-71*	5	-25	-1	0
COC/C=C/C1=CC2=CC(=O)C(C)(OC(=O)c3cnc4ccccc4n3)C(=O)C2=CN1Cc1ccccc1 (centres undefined)	-65*	1	-16	-2	2
COC(=O)c1ccccc1NC(=S)NC(NC(=O)c1ccccc1[N+](=O)[O-])C(Cl)(Cl)Cl (centres undefined)	-51*	2	-8	2	2
